Structures can show the parent of a compound that is named as a salt. ± gives the standard deviation of the averaged measurements.

In this assay the test system is Klebsiella pneumoniae KPC-119. As to the kind of experiment: percent growth inhibition of drug + antibiotic vs DMSO control; higher = more growth inhibition. Conditions: antibiotic (0.125x MIC): colistin; 7 µM.
For the compound `CCn1cc(C(=O)O)c(=O)c2cc(F)c(N3CCNCC3)nc21` [Enoxacin], the percent growth inhibition is 13.6 ± 6.1%.

`C[C@@H]1CN(c2c(F)c(N)c3c(=O)c(C(=O)O)cn(C4CC4)c3c2F)C[C@H](C)N1` [Sparfloxacin]: the percent growth inhibition stood at 99.4 ± 0.42%. For `COc1cccc2c1C(=O)c1c(O)c3c(c(O)c1C2=O)C[C@@](O)(C(C)=O)C[C@@H]3O[C@H]1C[C@H](N)[C@H](O)[C@H](C)O1` [Daunorubicin hydrochloride] the value was -2.48 ± 6.2%; for `COC(=O)N/N=C/c1c[n+]([O-])c2ccccc2[n+]1[O-]` [Carbadox], 34.1 ± 0.81%.

On to `C=CC1=C(C(=O)O)N2C(=O)[C@@H](NC(=O)/C(=N\OCC(=O)O)c3csc(N)n3)[C@H]2SC1` [Cefixime], for which the percent growth inhibition stood at 9.79 ± 12%. The same measure for `CCCCC(CC)CNC(=N)NC(=N)NCCCCCCNC(=N)NC(=N)NCC(CC)CCCC` (stereo unspecified) [Alexidine dihydrochloride]: 98.02 ± 0.96%; for `CC1COc2c(N3CCN(C)CC3)c(F)cc3c(=O)c(C(=O)O)cn1c23` (stereo unspecified) [Ofloxacin]: 98.02 ± 0.8%.

Consider `CS(=O)(=O)c1ccc([C@@H](O)[C@@H](CF)NC(=O)C(Cl)Cl)cc1` [Florfenicol], for which the percent growth inhibition was 97.49 ± 0.25%. On to `CN(C(=O)CN(CCO)CC(=O)N(C)C(C)(C)Cc1ccccc1)C(C)(C)Cc1ccccc1` [Oxethazaine], for which the percent growth inhibition is 4.52 ± 0.46%. The same measure for `Oc1c(I)cc(Cl)c2cccnc12` [Clioquinol]: 47.2 ± 5.2%; for `NCC[C@H](O)C(=O)N[C@@H]1C[C@H](N)[C@@H](O[C@H]2O[C@H](CN)[C@@H](O)[C@H](O)[C@H]2O)[C@H](O)[C@H]1O[C@H]1O[C@H](CO)[C@@H](O)[C@H](N)[C@H]1O` [Amikacin hydrate]: 38.9 ± 2.6%.
